Assay outcomes deposited in PubChem BioAssay by National Center for Advancing Translational Sciences (NCATS).
Only some compounds are listed: those with a hit (about 3.8% of all), similar ones and a draw of the others.
Sfp inh: Sfp phosphopantetheinyl transferase inhibition. Q9F4F7. Biochemical Sfp PPTase activity, qHTS. Potency, µM, for inactives: largest response in the series, negative = inhibition, actives largely listed as inhibitors. 3.5% of 310,000 active. AID 1490;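 note: the enzyme is Sfp with the accession as filed and its product quenches rhodamine fluorescence; 0% = enzyme reaction without inhibitor and -100% = no enzyme wells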
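Compounds were incubated with enzyme (final 15 nM) for 15 min at room temperature before substrate addition started the reaction. Fluorescence at 525 nm excitation, 598 nm emission was recorded immediately and after 30 minutes.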
TrxR1 substrate: substrates of rat thioredoxin reductase 1; 0.01% of 390,000 active; Potency, µM (top dose mostly 114 µM), for the others: at the top dose activity change, negative = substrate turnover; AID 588456; purified TrxR1 substrate turnover, NADPH consumption readout; note: nearly all actives have a fitted effect of over 50% in size
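Rat TrxR1, dispensed at 90 nM, was prereduced with 400 uM NADPH (final) for 5 min at ~22 deg C, then incubated with compound 15 min before 400 uM selenite. A first-read NADPH fluorescence drop versus no-compound background flagged substrates.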
rTrxR1 inhibitor: rat TrxR1 inhibition. O89049. recombinant rTrxR1, NADPH fluorescence consumption, selenite substrate. Potency, µM (titrated, usually from 114 µM), without a hit: top-dose activity change, negative = inhibition, hits mostly inhibitors. 1% of 390,000 active; note: nearly all actives have a fitted effect of over 65% in size
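Rat TrxR1 (90 nM in the dispensed reagent) was pre-reduced with 400 uM NADPH for 5 min at room temperature, then incubated with compound for 15 min. After 400 uM selenite was added, NADPH fluorescence (Ex 340/Em 450 nm) was followed for 8 min.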
GCN5L2 inh: blocks human GCN5L2 histone acetyltransferase; Q92830; GCN5L2 HAT assay, ThioGlo1 CoA-SH fluorescence; Potency, µM (top dose mostly 58.9 µM), inactives show top-dose activity change, negative = inhibition, hits mostly inhibitors; 0.21% of 390,000 active
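Enzyme at 20nM final was mixed with library compounds for 15 min at room temperature. Peptide H3(1-25) at 75uM, acetyl-CoA at 70uM and ThioGlo1 at 50uM were then added. Plates were read immediately and after 20 min (Ex340nm/Em540nm).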
GLS inh: blocks human kidney-isoform glutaminase activity. GLS enzymatic activity, qHTS titration. Potency, µM (titrated, usually from 45.5 µM), without a hit: at the top dose activity change, negative = inhibition, actives largely listed as inhibitors. 0.21% of 410,000 active
Target sequence (O94925 whole entry, looked up, canonical isoform): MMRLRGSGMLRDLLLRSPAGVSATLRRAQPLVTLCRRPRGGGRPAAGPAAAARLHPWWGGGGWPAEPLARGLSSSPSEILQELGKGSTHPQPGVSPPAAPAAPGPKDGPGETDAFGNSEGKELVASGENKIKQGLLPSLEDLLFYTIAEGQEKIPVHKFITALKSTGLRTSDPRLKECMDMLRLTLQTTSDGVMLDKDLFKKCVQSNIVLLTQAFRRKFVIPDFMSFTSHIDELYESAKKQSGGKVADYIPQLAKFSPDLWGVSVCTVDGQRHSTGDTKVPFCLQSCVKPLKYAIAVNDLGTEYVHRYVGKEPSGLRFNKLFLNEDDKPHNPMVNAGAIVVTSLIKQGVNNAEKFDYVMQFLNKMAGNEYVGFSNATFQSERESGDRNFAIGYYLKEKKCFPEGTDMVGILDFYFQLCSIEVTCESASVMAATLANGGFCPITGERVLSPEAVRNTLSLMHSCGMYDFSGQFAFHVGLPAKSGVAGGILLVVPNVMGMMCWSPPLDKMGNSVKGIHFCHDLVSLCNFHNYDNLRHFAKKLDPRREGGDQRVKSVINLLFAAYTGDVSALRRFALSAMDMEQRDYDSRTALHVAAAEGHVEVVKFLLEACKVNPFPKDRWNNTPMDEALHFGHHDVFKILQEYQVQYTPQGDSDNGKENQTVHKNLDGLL
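Human kidney-isoform GLS in 45 mM KH2PO4 pH 8.2, 0.02% Tween-20, with compound, started with 1mM L-Glutamine (added stock). Glutamate oxidase/HRP/Amplex red coupled fluorescence read at start and after 30 min at RT.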
VDR inhibitor: vitamin D3 receptor (human) inhibition; Potency, µM, for inactives: max response, negative = inhibition, actives largely listed as inhibitors; VDR-SRC2-3 peptide fluorescence polarization, 2 h; 0.93% of 400,000 active; P11473
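Compounds are added to VDR with labelled SRC2-3 coactivator peptide and held 2 h at room temperature. Inhibition of the VDR–peptide interaction is then read as a change in fluorescence polarization.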
* hit, by the source's call; ! = not active in a repeat; [ ] = remark or other dose. Calls come from the whole dose curve; as a rule, active = well fitted curve in the direction sought with a large enough effect; inconclusive = small, poorly fitted or top-dose-only effect, or another doubt; inactive = no such curve, though single readings can be large; an effect the other way counts as inactive or inconclusive. Unless noted, % is set by controls: 0 for no effect and ±100 for the full control effect; potency is the fitted concentration of half-maximal effect.

Screening CCc1nnc(NC(=O)CSc2nnc(CNC(=O)c3ccccc3F)n2C)s1 returned Sfp inh 11%, TrxR1 substrate -2%, rTrxR1 inhibitor 1%, GCN5L2 inh -3%, GLS inh -12% and VDR inhibitor -5%.
Screening O=C(c1ccccc1)c1ccc(O)c(O)c1O returned TrxR1 substrate -5%, rTrxR1 inhibitor -10%, GLS inh 10µM* and VDR inhibitor 8%.
For COc1ccc(N2Cc3cccc(C(=O)O)c3C2=O)cc1 the results were Sfp inh 6%, TrxR1 substrate 6%[57.1 µM], rTrxR1 inhibitor -7%[57.1 µM], GCN5L2 inh inconclusive, GLS inh 16µM* and VDR inhibitor 8%.
Screening O=C(CSc1nc2ccccc2o1)NC1CCCC1 returned Sfp inh 6%, TrxR1 substrate 10%[57.1 µM], rTrxR1 inhibitor 26%[57.1 µM], GCN5L2 inh -5%, GLS inh -1% and VDR inhibitor 11%.
CCOC(=O)c1c(NC(=O)COc2ccccc2OCC)sc2c1CC(C)(C)NC2(C)C was read as TrxR1 substrate -5%, rTrxR1 inhibitor 0%, GCN5L2 inh -11%, GLS inh 1% and VDR inhibitor 6%.
Screening CC(=O)Nc1nonc1-c1nc2ccccc2n1N(C(C)=O)C(C)=O returned Sfp inh -5%, TrxR1 substrate 24%, rTrxR1 inhibitor 56µM*, GCN5L2 inh -4%, GLS inh 13% and VDR inhibitor -11%.
For NC(=S)N/N=C/c1cn(-c2ccccc2)nc1-c1cccnc1 the results were Sfp inh -3%, TrxR1 substrate -3%, rTrxR1 inhibitor 7%, GCN5L2 inh -9%, GLS inh -25% and VDR inhibitor 28µM*.
`CC1(c2ccccc2)NC(=O)N(CC(=O)Nc2nc(-c3ccccn3)cs2)C1=O` (stereo not drawn) gave TrxR1 substrate 0%, rTrxR1 inhibitor 8%, GCN5L2 inh 2%, GLS inh 7% and VDR inhibitor -29%.
`COCCn1c(=NC(=O)CCS(=O)(=O)c2ccccc2)sc2cc(C)ccc21` gave Sfp inh 9%, TrxR1 substrate -1%, rTrxR1 inhibitor 40µM*, GCN5L2 inh -23%, GLS inh -2% and VDR inhibitor inconclusive.
`CCc1ccccc1NC(=O)c1cc(S(=O)(=O)N2CCCC2)c[nH]1` gave Sfp inh 4%, TrxR1 substrate -5%, rTrxR1 inhibitor 9%, GCN5L2 inh 1%, GLS inh -5% and VDR inhibitor inconclusive.
For Cc1ccc(CCc2nnc(SCC(=O)Nc3ccccc3Cl)n2-c2ccccc2)o1 the results were Sfp inh -22%, TrxR1 substrate -3%, rTrxR1 inhibitor -13%, GCN5L2 inh -2%, GLS inh 5% and VDR inhibitor -10%.
For CCOC(=O)C1=C(C)N=c2s/c(=C/c3ccc(OCC(=O)O)cc3)c(=O)n2C1c1cc(OC)c(OC)c(OC)c1 (stereo not drawn) the results were Sfp inh -8%, TrxR1 substrate 3%[57.1 µM], rTrxR1 inhibitor 5%[57.1 µM], GCN5L2 inh -24%, GLS inh -16% and VDR inhibitor inconclusive.
`Cc1cn2c(=O)cc(COc3ccc(NC(=O)c4ccccc4C)cc3)nc2s1` gave TrxR1 substrate 7%, rTrxR1 inhibitor 23%, GCN5L2 inh 0%, GLS inh -1% and VDR inhibitor -19%.
Screening O=C(Nc1nnc(S(=O)(=O)N2CCCCC2)s1)c1ccc(Cl)cc1 returned Sfp inh 10%, TrxR1 substrate 0%[57.1 µM], rTrxR1 inhibitor 6%[57.1 µM], GCN5L2 inh 11µM*!, GLS inh 1% and VDR inhibitor -16%.
`Cc1ccccc1OCc1nnc(SCCN2CCCC2)n1-c1ccccc1` gave Sfp inh 2%, TrxR1 substrate 11%[57.1 µM], rTrxR1 inhibitor -2%[57.1 µM], GCN5L2 inh 12%, GLS inh 6% and VDR inhibitor 7%.
`O=C1C=C(NCCc2cc(Br)c(O)c(Br)c2)C(=O)c2ncccc21` gave TrxR1 substrate -3%[11.4 µM], rTrxR1 inhibitor -40%[57.1 µM], GLS inh 10% and VDR inhibitor 32µM*.
